# SUMO HTRF inh – inhibitors of in vitro SUMOylation cascade, primary screen, biochemical, HTRF, uHTS | SUMO-conjugating enzyme UBC9 (Homo sapiens), P63279 | HTRF SUMOylation assay, SAE1/SAE2 + UBC9 | inhibition, % at 35 µM | 290,000 tested, 0.36% active; in the data active = inhibition above about 50%, passing the limit was not always enough
# Target sequence (P63279 whole entry, looked up): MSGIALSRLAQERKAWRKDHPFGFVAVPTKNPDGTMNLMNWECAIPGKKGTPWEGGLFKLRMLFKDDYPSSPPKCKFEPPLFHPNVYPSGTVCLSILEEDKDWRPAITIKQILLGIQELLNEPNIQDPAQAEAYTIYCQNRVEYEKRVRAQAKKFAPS
# ALR H2O2 inh – inhibitors of human ALR sulfhydryl oxidase, primary screen, biochemical, H2O2 detection, HRP-luminol luminescence, single point; 290,000 tested, 3.8% active; inhibition, % (no concentration beside the values); purified ALR, DTT oxidation;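 active = mean replicate inhibition above about 79%, with every replicate also reaching it, limit read from the data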
# Target sequence (P55789 whole entry, looked up): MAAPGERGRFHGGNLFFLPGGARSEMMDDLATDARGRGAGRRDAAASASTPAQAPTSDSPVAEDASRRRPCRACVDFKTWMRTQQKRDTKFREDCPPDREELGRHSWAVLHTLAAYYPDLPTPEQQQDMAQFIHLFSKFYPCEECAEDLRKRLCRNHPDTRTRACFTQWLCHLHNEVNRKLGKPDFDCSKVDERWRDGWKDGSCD
# NTR1 ag – agonists of human NTR1, primary screen, imaging, U2OS cells, beta-arrestin-GFP, high content; Neurotensin receptor type 1 (Homo sapiens), P30989; NTR1-U2OS beta-arrestin-GFP spot imaging, agonist mode; activation, % at 20 µM; 330,000 tested, 0.17% active;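 active = activation at or above 40% of the spot to cytoplasm intensity ratio, with at least 20 cells analyzed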;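 also: 0% = DMSO without peptide and 100% = 100 nM NTR1 peptide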
# H9c2 protect – cardioprotection against H2O2-induced cell death, primary screen, uHTS, H9c2 cells, ATPLite luminescence | H9c2 cardiomyocytes, H2O2 injury protection, 2 h | protection from H2O2 cell death, % at 20 µM | 360,000 tested, 0.63% active | AID 588492, 2011;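 active = compounds giving at least 50% protection of heart cells from peroxide-induced death in the single-dose screen, raw or plate-pattern-corrected value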;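 also: 0% = DMSO wells with peroxide and 100% = DMSO wells without peroxide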
# Starred values were filed as active, the others as inactive; nt = no result shown. This is a sample that favours compounds with a hit; in the whole collection about 3.9% have one here.
SMILES,SUMO HTRF inh,ALR H2O2 inh,NTR1 ag,H9c2 protect
CC(=O)c1c(C)n(-c2ccc(Cl)cc2)c2ccc(O)cc12,10.5,-11.6,5.0,11.8
CC1CCN(C(=O)COc2ccc(Nc3ccccc3)cc2)CC1,5.9,87.6*,1.6,-13.9
c1cncc(CNc2ccc3c(c2)OCO3)c1,-4.6,80.2*,-0.7,-5.0
NC(=O)C1CCN(CC(=O)Nc2ccccc2Sc2ccc(Cl)cc2)CC1,-8.6,86.6*,-2.0,3.5
CCN(Cc1nc2ccccc2c(=O)[nH]1)C(=O)c1ccc(C)c(NC(=O)c2ccco2)c1,nt,2.4,0.4,0.6
COc1ccc(NC(=S)NNC(=O)Cn2nc([N+](=O)[O-])cc2C)cc1,0.0,81.2*,0.8,0.1
CCOc1cc(/C=N/Nc2ncc(C)c(=O)[nH]2)ccc1O,12.6,99.7*,2.3,9.5
COc1ccc(S(=O)(=O)N2CCOC2CNC(=O)C(=O)NCc2ccco2)cc1 (stereo not given),20.0,2.9,4.7,0.8
CC(C)c1c(O)nc(SCC(=O)Nc2ccc3c(c2)CCC3)[nH]c1=O,-3.2,98.9*,2.9,-4.7
O=CNc1cc(-c2ccccc2)cn2c(-c3ccc(F)c(Cl)c3)cnc12,nt,nt,nt,6.4
COc1cccc(C(=O)Nc2nnc(-c3ccc(Cl)cc3)o2)c1,-15.5,0.5,6.4,67.2*
CC[C@@]1(O)C(=O)OCc2c1cc1n(c2=O)Cc2cc3c(N)cccc3nc2-1,94.6*,-19.1,0.7,1.6
COc1ccccc1CNC(=O)COc1ccccc1C,2.2,5.4,0.3,0.6
O=C(C1=C(O)C(=O)N(c2ccccc2)C1c1ccc([N+](=O)[O-])cc1)c1cccs1 (stereo not given),7.8,89.3*,1.0,4.6
NC(=O)c1ccccc1OCC(=O)NC12CC3CC(CC(C3)C1)C2,0.7,-9.6,1.4,56.1*
CCC(c1nnnn1Cc1ccc2c(c1)OCO2)N1CCN(c2ccc(F)cc2)CC1 (stereo not given),13.0,40.0,-1.5,5.3
O=C(N/N=C/c1cccc(O)c1)c1csc2ccccc12,19.3,33.4,-1.3,0.5
COc1ccccc1N1CCN(C(=O)c2cc(=O)c3ccc(C)cc3o2)CC1,15.8,98.9*,0.9,-2.0
CSc1ccc(C2Nc3ccccc3-c3cc(C)nn32)cc1 (stereo not given),8.1,-0.1,7.9,3.2
O=C(Nc1nc2c(s1)CCCC2)c1ccc2ncsc2c1,-18.0,43.2,0.7,-17.5
CCC(c1nnnn1Cc1ccc(OC)cc1)N1CCN(c2ccc(OC)cc2)CC1 (stereo not given),-8.1,33.5,-1.0,-0.2
O=C(CSc1ncc(-c2ccccc2)[nH]1)Nc1ccccc1F,-4.7,11.9,0.7,-3.9
Cc1ccc(C(=O)CSc2nc(C(C)C)nc3ccccc23)cc1,2.8,98.4*,13.7,6.5
CCOC(=O)c1cc2c(=O)n3ccccc3nc2n(Cc2ccco2)c1=NC(=O)c1cccnc1,48.7,1.3,1.8,84.7*
O=C(CSc1nnc2n1CCCCC2)Nc1ccc(N2CCOCC2)cc1,-21.4,85.8*,-0.3,0.5
SMILES,SUMO HTRF inh,ALR H2O2 inh,NTR1 ag,H9c2 protect
COc1ccccc1NC(=O)CSC1=NC(=O)C(Cc2ccccc2)C(=O)N1 (stereo not given),11.5,98.8*,0.0,2.3
Cc1ccc(NC(=O)c2sc(C)nc2C)c(C)c1,-4.8,-3.3,0.1,-0.2
CCCN1CCN(CCCNC(=O)c2ccc3c(=O)n(CCc4ccccc4)c(=O)[nH]c3c2)CC1,9.4,nt,0.0,3.6
COc1ccc(/C=N/Nc2ccc(C(=O)O)cc2)cc1OC,5.3,nt,0.5,-5.9
Cc1ccsc1C(=O)Nc1n[nH]c(C(F)(F)F)n1,9.3,nt,5.2,-0.8
Cc1ccc(NC(=O)CSc2nnc(-c3ccc(S(=O)(=O)N4CCCC4)cc3)o2)cc1C,11.1,nt,45.8*,-12.1
COc1ccc(C2=Nn3c(nnc3-c3ccncc3)SC2)cc1,4.0,-0.5,9.9,7.1
COc1ccc(NC(=O)CCCCC(=O)Nc2ccc(OC)cc2OC)c(OC)c1,nt,-13.1,0.8,-2.9
CCCCc1cc(=O)oc2c(CN3CCN(C)CC3)c(O)ccc12,24.6,1.1,0.5,14.6
O=C(NCCN1CCN(C(=O)c2ccc([N+](=O)[O-])cc2)CC1)C(=O)Nc1ccc(F)cc1,-17.4,-8.3,0.5,-2.3
COc1ccc(-c2csc(NC(=O)c3cccc(N4C(=O)CCC4=O)c3)n2)cc1OC,nt,1.8,1.2,84.8*
Cc1nnc(NC(=O)c2ccc(S(=O)(=O)N3CCCCC3C)cc2)o1 (stereo not given),9.7,-3.1,0.6,20.2
COc1cccc(OC)c1C(=O)Nc1ccc(Br)c(C(=O)c2ccccc2)c1,-6.7,-2.3,3.9,54.5*
CC1=NN(c2ccc(Cl)c(C(=O)O)c2)C(=O)/C1=C\c1ccc(-c2ccc(C(=O)O)cc2)o1,81.7*,nt,nt,-6.4
CC(C)(C)OC(=O)NCc1n[nH]c(=S)n1C1CC1,5.4,85.6*,2.1,11.5
Oc1ccc(Nc2nc(Cl)nc(NCc3ccco3)n2)cc1,-3.8,99.4*,1.3,10.4
CCNc1nc(NC(C)(C)C)nc(SCC(N)=O)n1,15.0,-3.2,-1.1,-2.8
COc1ccc(-c2cc(-c3nnc(-c4ccncc4)o3)c3ccccc3n2)cc1,8.7,-12.2,5.3,23.4
O=S(NC1CCCCC1)C12CC3CC(CC(C3)C1)C2 (stereo not given),8.1,-2.1,2.8,5.8
CC1CCN(CCCNC(=O)c2ccc(CSCc3cccc(Cl)c3)o2)CC1,5.1,98.5*,1.6,-0.3
CCSc1nnc(NC(=O)CC(C)C)s1,-5.0,-3.1,1.6,6.8
C(=N\Nc1nc2ccccc2[nH]1)/c1ccncc1,8.1,98.1*,-1.2,-2.2
Cc1sc2nc[nH]c(=S)c2c1-c1ccccc1,11.4,4.9,3.8,65.7*
CCOC(=O)COc1cc2c3c(c(=O)oc2cc1C)CCCC3,5.1,-4.0,-0.1,-14.0
CC1=NN(c2ccc(S(=O)(=O)O)cc2C)C(=O)C1,83.9*,nt,0.8,-1.8
SMILES,SUMO HTRF inh,ALR H2O2 inh,NTR1 ag,H9c2 protect
Cn1c(=O)n(C)c2cc(S(=O)(=O)NCc3ccco3)ccc21,24.6,-1.9,-1.0,-6.0
CC(C)[C@H](NC(=O)c1ccccc1)C(=O)OCC(=O)Nc1ccc2c(c1)OCCO2,2.5,-2.4,0.3,1.3
O=S(=O)(Nc1ccccc1)c1ccc2c(c1)CCO2,5.5,-7.7,-0.3,-2.3
CCn1c(NC(=O)c2ccc(F)cc2)c2ccccc2nc1=O,-5.5,60.1,0.6,-0.2
O=C(Nc1ccc(N2CCCCC2)cc1)c1cccnc1,2.8,97.6*,-1.5,-22.2
O=C(Nc1cccc(S(=O)(=O)NC2=NCCC2)c1)c1cc(-c2ccco2)nc2ccccc12,85.6*,-2.7,2.3,-0.7
COc1ccc(NS(=O)(=O)c2cccc(C(=O)NN=Cc3ccc(OC)c(O)c3)c2)cc1,nt,nt,3.1,-4.9
CCOC(=O)CNC(c1ccccc1)c1cc(Br)ccc1NC(C)=O (stereo not given),8.1,-19.4,-1.3,1.1
Cc1ccc(N2NC(=O)/C(=C\c3cc4c(cc3[N+](=O)[O-])OCO4)C2=O)cc1C,27.3,94.0*,nt,16.3

# Bioassay records from PubChem.
